# Assay results from the supplement of paper PMC8728848.
# This is one part of a sample in which the strongest signals are shown more often than they occur.
# Legend:
# Assay in all cases: glycan array binding signal (z-score within array); higher = stronger binding
# Conditions in all cases: glycan notation: IUPAC condensed, linker removed
# [1] = target: Fuc(a1-2)Gal
# Outline: (§1)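 The Consortium for Functional Glycomics database supplied 3228 glycan arrays, of which those lacking an available protein sequence were dropped. The binding signal, a within-array Z-score, was averaged across arrays of the same protein sequence and across linkers. Negative scores can be read as non-binding.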
# [2] = target: Fuc(a1-2)Gal(b1-3)GlcNAc(b1-2)Man(a1-3)[Fuc(a1-2)Gal(b1-3)GlcNAc(b1-2)Man(a1-6)]Man(b1-4)GlcNAc(b1-4)GlcNAc
# Outline: as §1
# [3] = target: Fuc(a1-2)Gal(b1-3)GlcNAc(b1-3)[Neu5Ac(a2-6)Gal(b1-4)GlcNAc(b1-6)]Gal(b1-4)Glc
# Outline: as §1
# [4] = target: Fuc(a1-2)Gal(b1-4)GlcNAc(b1-2)Man(a1-3)[Fuc(a1-2)Gal(b1-4)GlcNAc(b1-2)Man(a1-6)]Man(b1-4)GlcNAc(b1-4)[Fuc(a1-6)]GlcNAc
# Outline: as §1
# [5] = target: Fuc(a1-2)Gal(b1-4)[Fuc(a1-3)]GlcNAc(b1-2)[Fuc(a1-2)Gal(b1-4)[Fuc(a1-3)]GlcNAc(b1-4)]Man(a1-3)[Fuc(a1-2)Gal(b1-4)[Fuc(a1-3)]GlcNAc(b1-2)Man(a1-6)]Man(b1-4)GlcNAc(b1-4)GlcNAc
# Outline: as §1
# [6] = target: Fuc(a1-2)Gal6S(b1-3)GlcNAc
# Outline: as §1
# [7] = target: Fuc(a1-2)[Gal(a1-3)]Gal(b1-3)GlcNAc(b1-2)Man(a1-3)[Fuc(a1-2)[Gal(a1-3)]Gal(b1-3)GlcNAc(b1-2)Man(a1-6)]Man(b1-4)GlcNAc(b1-4)GlcNAc
# Outline: as §1
# [8] = target: Gal(a1-3)Gal(b1-3)GlcNAc(b1-2)Man(a1-3)[Gal(a1-3)Gal(b1-3)GlcNAc(b1-2)Man(a1-6)]Man(b1-4)GlcNAc(b1-4)GlcNAc
# Outline: as §1
# [9] = target: Gal(a1-3)Gal(b1-3)[Fuc(a1-4)]GlcNAc(b1-2)Man(a1-3)[Gal(a1-3)Gal(b1-3)[Fuc(a1-4)]GlcNAc(b1-2)Man(a1-6)]Man(b1-4)GlcNAc(b1-4)GlcNAc
# Outline: as §1
# [10] = target: Gal(a1-3)Gal(b1-4)Glc
# Outline: as §1
# [11] = target: Gal(a1-6)Glc
# Outline: as §1
# [12] = target: Gal(b1-3)GlcNAc
# Outline: as §1
# [13] = target: Gal(b1-3)GlcNAc(b1-3)Gal(b1-4)[Fuc(a1-3)]GlcNAc
# Outline: as §1
# [14] = target: Gal(b1-3)GlcNAc(b1-3)GalNAc
# Outline: as §1
# [15] = target: Gal(b1-3)[Fuc(a1-4)]GlcNAc(b1-2)Man
# Outline: as §1
# [16] = target: Gal(b1-3)[Fuc(a1-4)]GlcNAc(b1-3)Gal(b1-3)[Fuc(a1-4)]GlcNAc
# Outline: as §1
# [17] = target: Gal(b1-4)GlcNAc(a1-6)Gal(b1-4)GlcNAc
# Outline: as §1
# [18] = target: Gal(b1-4)GlcNAc(b1-2)Man(a1-3)[GlcNAc(b1-2)Man(a1-6)]Man(b1-4)GlcNAc(b1-4)GlcNAc
# Outline: as §1
# [19] = target: Gal(b1-4)GlcNAc(b1-2)[Gal(b1-4)GlcNAc(b1-4)]Man(a1-3)[GlcNAc(b1-4)][Gal(b1-4)GlcNAc(b1-2)Man(a1-6)]Man(b1-4)GlcNAc(b1-4)GlcNAc
# Outline: as §1
# [20] = target: Gal(b1-4)GlcNAc(b1-3)Gal(b1-4)GlcNAc(b1-2)[Gal(b1-4)GlcNAc(b1-3)Gal(b1-4)GlcNAc(b1-6)]Man(a1-6)[Gal(b1-4)GlcNAc(b1-3)Gal(b1-4)GlcNAc(b1-2)Man(a1-3)]Man(b1-4)GlcNAc(b1-4)GlcNAc
# Outline: as §1
# [21] = target: Gal(b1-4)GlcNAc(b1-3)Gal(b1-4)GlcNAc(b1-3)Gal(b1-4)GlcNAc(b1-3)Gal(b1-4)GlcNAc(b1-3)Gal(b1-4)GlcNAc(b1-3)Gal(b1-4)GlcNAc(b1-2)Man(a1-3)[Gal(b1-4)GlcNAc(b1-3)Gal(b1-4)GlcNAc(b1-3)Gal(b1-4)GlcNAc(b1-3)Gal(b1-4)GlcNAc(b1-3)Gal(b1-4)GlcNAc(b1-3)Gal(b1-4)GlcNAc(b1-2)Man(a1-6)]Man(b1-4)GlcNAc(b1-4)GlcNAc
# Outline: as §1
# [22] = target: Gal6S(b1-4)GlcNAc
# Outline: as §1
# [23] = target: GalNAc(b1-3)Gal(a1-6)Gal(b1-4)Glc
# Outline: as §1
# [24] = target: GalNAc(b1-4)GlcNAc(b1-2)Man
# Outline: as §1
# [25] = target: GlcNAc(a1-3)Gal(b1-4)GlcNAc
# Outline: as §1
# [26] = target: GlcNAc(a1-6)Gal(b1-4)GlcNAc
# Outline: as §1
# [27] = target: GlcNAc(b1-3)Gal(b1-4)GlcNAc(b1-2)Man(a1-3)[GlcNAc(b1-3)Gal(b1-4)GlcNAc(b1-2)Man(a1-6)]Man(b1-4)GlcNAc(b1-4)[Fuc(a1-6)]GlcNAc
# Outline: as §1
# [28] = target: GlcNAc(b1-3)Gal(b1-4)GlcNAc(b1-2)[GlcNAc(b1-3)Gal(b1-4)GlcNAc(b1-6)]Man(a1-6)[GlcNAc(b1-3)Gal(b1-4)GlcNAc(b1-2)Man(a1-3)]Man(b1-4)GlcNAc(b1-4)GlcNAc
# Outline: as §1
# [29] = target: GlcNAc(b1-3)Gal(b1-4)GlcNAc(b1-3)Gal(b1-4)GlcNAc(b1-3)GalNAc
# Outline: as §1
# [30] = target: GlcNAc(b1-3)Man
# Outline: as §1
# [31] = target: Kdn(a2-3)Gal(b1-4)GlcNAc
# Outline: as §1
# [32] = target: Kdn(a2-6)Gal(b1-4)GlcNAc
# Outline: as §1
# [33] = target: Neu5Ac(a2-3)Gal(b1-3)GalNAc
# Outline: as §1
# [34] = target: Neu5Ac(a2-3)Gal(b1-3)GlcNAc(b1-2)Man(a1-3)[Neu5Ac(a2-3)Gal(b1-3)GlcNAc(b1-2)Man(a1-6)]Man(b1-4)GlcNAc(b1-4)GlcNAc
# Outline: as §1
# [35] = target: Neu5Ac(a2-3)Gal(b1-4)GlcNAc(b1-3)Gal(b1-4)GlcNAc(b1-3)Gal(b1-4)GlcNAc(b1-2)Man(a1-3)[Neu5Ac(a2-3)Gal(b1-4)GlcNAc(b1-3)Gal(b1-4)GlcNAc(b1-3)Gal(b1-4)GlcNAc(b1-2)Man(a1-6)]GalNAc
# Outline: as §1
# [36] = target: Neu5Ac(a2-3)Gal(b1-4)GlcNAc(b1-3)[Neu5Ac(a2-3)Gal(b1-4)GlcNAc(b1-6)]GalNAc
# Outline: as §1
# [37] = target: Neu5Ac(a2-6)Gal(b1-4)GlcNAc(b1-3)Gal(b1-4)GlcNAc(b1-6)[Gal(b1-3)]GalNAc
# Outline: as §1
# [38] = target: Neu5Ac(a2-6)Gal(b1-4)GlcNAc(b1-3)[Neu5Ac(a2-6)Gal(b1-4)GlcNAc(b1-6)]GalNAc
# Outline: as §1
# [39] = target: Neu5Ac9Ac(a2-3)Gal(b1-4)GlcNAc
# Outline: as §1
# [40] = target: Neu5Gc(a2-3)Gal(b1-3)GlcNAc
# Outline: as §1
binder,measurement,setting,value
HPL (Tachypleus tridentatus) (protein) MEDDCTCVTDRSLEGKLMKHPSTPAVYQILDGCRRLVPNPPTYNNIYKNWECIQSNILEKLLCKCDSLSNGAELIKGSGDTVYLLSNGVKRPIADPETFNGFCFDWNKIKTYSDIVINSLSTGPIIIIKHHHHHH,glycan array binding signal (z-score),[1],-0.153
same,glycan array binding signal (z-score),[2],4.15
same,glycan array binding signal (z-score),[3],-0.343
same,glycan array binding signal (z-score),[4],3.19
same,glycan array binding signal (z-score),[5],2.19
same,glycan array binding signal (z-score),[6],0.027
same,glycan array binding signal (z-score),[7],-0.163
same,glycan array binding signal (z-score),[8],3.2
same,glycan array binding signal (z-score),[9],2.31
same,glycan array binding signal (z-score),[10],0.05
same,glycan array binding signal (z-score),[11],1.55
same,glycan array binding signal (z-score),[12],-0.177
same,glycan array binding signal (z-score),[13],-0.309
same,glycan array binding signal (z-score),[14],-0.36
same,glycan array binding signal (z-score),[15],1.71
same,glycan array binding signal (z-score),[16],-0.131
same,glycan array binding signal (z-score),[17],-0.342
same,glycan array binding signal (z-score),[18],-0.178
same,glycan array binding signal (z-score),[19],5.11
same,glycan array binding signal (z-score),[20],2.19
same,glycan array binding signal (z-score),[21],-0.206
same,glycan array binding signal (z-score),[22],-0.335
same,glycan array binding signal (z-score),[23],-0.402
same,glycan array binding signal (z-score),[24],-0.379
same,glycan array binding signal (z-score),[25],-0.255
same,glycan array binding signal (z-score),[26],-0.429
same,glycan array binding signal (z-score),[27],0.104
same,glycan array binding signal (z-score),[28],0.395
same,glycan array binding signal (z-score),[29],-0.251
same,glycan array binding signal (z-score),[30],0.24
same,glycan array binding signal (z-score),[31],-0.185
same,glycan array binding signal (z-score),[32],-0.279
same,glycan array binding signal (z-score),[33],-0.291
same,glycan array binding signal (z-score),[34],2.02
same,glycan array binding signal (z-score),[35],1.54
same,glycan array binding signal (z-score),[36],-0.093
same,glycan array binding signal (z-score),[37],-0.132
same,glycan array binding signal (z-score),[38],0.127
same,glycan array binding signal (z-score),[39],-0.231
same,glycan array binding signal (z-score),[40],-0.215
